# AmpC no deterg: AmpC beta-lactamase inhibition without detergent. P00811. AmpC nitrocefin hydrolysis, absorbance 480 nm, 0.0001% Triton. Potency, µM (top dose mostly 57.1 µM), most hits filed as inhibitors. hit rate 0.52% among 330,000. AID 485341; further: nearly all actives have a fitted effect of over 20% in size
# Target sequence (P00811 whole entry, looked up): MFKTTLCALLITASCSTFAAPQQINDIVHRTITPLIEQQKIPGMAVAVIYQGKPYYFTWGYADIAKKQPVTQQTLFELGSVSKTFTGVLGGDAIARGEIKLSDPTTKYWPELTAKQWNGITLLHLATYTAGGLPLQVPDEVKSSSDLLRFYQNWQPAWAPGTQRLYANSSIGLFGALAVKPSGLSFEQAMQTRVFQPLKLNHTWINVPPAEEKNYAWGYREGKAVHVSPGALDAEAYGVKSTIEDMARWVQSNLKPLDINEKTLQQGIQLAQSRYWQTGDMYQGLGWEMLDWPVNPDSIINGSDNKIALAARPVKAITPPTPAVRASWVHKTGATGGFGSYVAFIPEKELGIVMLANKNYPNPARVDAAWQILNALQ
#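 AmpC (5.3 nM in the dispensed reagent) in 20 mM phosphate pH 7.0 with 0.01% (detergent screen) or 0.0001% Triton X-100 was preincubated with compounds for 15 min at room temperature. Nitrocefin was then added from an 800 uM solution, and hydrolysis was followed at 480 nm.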
# AmpC detergent: AmpC beta-lactamase inhibition with detergent present; P00811; AmpC hydrolysis of nitrocefin, absorbance 480 nm, 0.01% Triton; Potency, µM (titrated, usually from 114 µM), most hits filed as inhibitors; hit rate 0.041% among 370,000; further: nearly all actives have a fitted effect of over 25% in size
#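 20 mM phosphate pH 7.0 + 0.01% (detergent screen) or 0.0001% Triton X-100; 5.3 nM AmpC reagent; cpd preinc 15 min RT; nitrocefin (800 uM stock) to start; A480 q20 s × 4 min; Activity was normalised to no-enzyme and no-compound control wells.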
# Sm TGR block: inhibitors of Schistosoma mansoni thioredoxin glutathione reductase | Q962Y6 | purified TGR, DTNB reduction, TNB absorbance 405 nm | Potency, µM (series often up to 114 µM), actives largely listed as inhibitors | hit rate 3% among 360,000 | AID 485364; further: nearly all actives have a fitted effect of over 60% in size
#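 TGR 20 nM + NADPH 100 uM (dispensed conc.), cpd preinc 15 min RT; start with NADPH (500 uM addition) then DTNB (15 mM addition). Kinetic TNB absorbance, 405 nm filter. Four-parameter Hill fit across titration.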
# Numbers stand for hits; – = inactive; ? = inconclusive; · = no result given; ! = not active in a repeat. The list is not random: actives were taken first. Their share in the collection is about 3.3%. The call rests on the fitted dose curve; in most records, active means well fitted curve in the direction sought with a large enough effect; inconclusive means small, poorly fitted or top-dose-only effect, or another doubt; inactive means no such curve, though single readings can be large; an effect the other way counts as inactive or inconclusive.
SMILES,AmpC no deterg,AmpC detergent,Sm TGR block
Cc1ncn(-c2ccccc2)c1-c1ccccc1,–,–,–
Cc1ccc(CN2C(=O)N/C(=C\c3ccc(-c4ccc(C(=O)O)cc4C)o3)C2=O)cc1,–,–,–
CC1CCc2cc(F)ccc2N1C(=O)CCl (configuration not stated),–,?,5.6µM
O=C(COC(=O)c1cc(S(=O)(=O)N2CCOCC2)ccc1F)NCc1ccco1,–,–,44.7µM
O=C(Nc1cc(Cl)cc(Cl)c1)N1CCN(C(=O)C2CCCO2)CC1 (configuration not stated),–,–,–
CCc1c(C)c(C#N)c2nc3ccccc3n2c1Cl,–,–,11µM
Cc1ccc2c(c1)N(C(=O)N1CCC(C(=O)NCCC3=CCCCC3)CC1)CC(C)O2 (configuration not stated),·,–,–
CCOc1ccc(CNC(=O)CCC(=O)N2Cc3cccc(OC)c3Oc3ncccc32)cc1,–,–,–
COc1ccccc1C(=O)NCC(=O)N1CCN(S(=O)(=O)c2ccc3c(c2)OCCO3)CC1,–,?,–
O=c1[nH]c(C2CCCN(S(=O)(=O)c3ccccc3)C2)nc2c1nnn2Cc1ccccc1 (configuration not stated),–,–,89µM
CCCCOc1ccc(C(O)(CC)CCN2CCOCC2)cc1 (configuration not stated),–,–,20µM
CCCOCc1ccc(O)c2ncccc12,–,–,28.2µM
CC(C)(Sc1cc(C(C)(C)C)c(O)c(C(C)(C)C)c1)Sc1cc(C(C)(C)C)c(O)c(C(C)(C)C)c1,?,–,–
CNC(=S)N1CCN(C(=O)c2ccco2)CC1,–,–,–
COc1ccccc1OCc1nc(C#N)c(NCCCn2ccnc2)o1,–,–,45µM
COc1ccc(C2=NN(C(=O)CSc3ncccn3)C(c3ccc(OC)cc3)C2)cc1 (configuration not stated),–,–,–
CN(Cc1ccccc1)S(=O)(=O)CCNC(=O)c1ccc2c(c1)OCO2,–,–,–
Cc1ccc(N2C(=O)NC(=O)/C(=C\c3ccoc3)C2=O)cc1,–,–,–
O=C(O)CNC(=O)CCCn1nnc2ccccc2c1=O,–,–,–
CC(=O)Nc1cccc(N=NN2CCOCC2)c1,–,–,–
Cc1ccc(NC(=O)c2ccc([N+](=O)[O-])o2)cc1C,–,?,?
Cc1ccccc1CN1C(=O)CS/C1=N/N=C/c1ccco1,–,–,11µM
Cc1coc2c1C(=O)C(=O)c1c-2ccc2c1CCCC2(C)C,10µM,–,10µM
O=C1Nc2ccccc2Nc2ccc([N+](=O)[O-])cc21,–,–,–
CCCCCC(O)(CCN1CCCCC1)c1ccc(OCC)cc1 (configuration not stated),–,?,1µM
SMILES,AmpC no deterg,AmpC detergent,Sm TGR block
Cc1cccc(NC(=O)CCn2cnnn2)c1,–,–,89.1µM!
COc1cccc(CN(C)C(=O)c2cc(S(=O)(=O)NC3CCCCC3)ccc2C)c1,–,·,·
Cc1nc(=S)c2ccccc2[nH]1,–,–,–
Cc1nc2ccccc2n1CCc1nc2c3ccccc3nc(SCc3ccccc3F)n2n1,·,–,–
O=C(O)CSc1cc(NS(=O)(=O)c2ccc(Br)cc2)c2ccccc2c1O,–,–,5.6µM
COCCCNC(=O)c1ccc(C2SCC(=O)N2Cc2ccco2)cc1 (configuration not stated),–,–,?
CC(=O)c1ccc(NC(=O)Cn2c3ccccc3c3nc(=O)cc(C)n32)cc1,–,–,–
CC(OC(=O)/C=C/c1ccco1)C(=O)Nc1cccc([N+](=O)[O-])c1 (configuration not stated),–,–,?
COc1ccc(S(=O)(=O)N2CCOCC2)cc1C(=O)NCC(c1ccco1)N1CCCC1 (configuration not stated),–,–,–
Cc1cccn2c(=O)c(C=O)c(N3CCCCC3)nc12,–,–,–
COc1cc(OC)c(NC(=O)c2ccccc2F)cc1Cl,–,–,–
O=C(Cn1cnc2c(NC(=O)OCc3ccccc3)ncnc21)NCCN1CCOCC1,–,–,–
O=C(NC(=S)NC12CC3CC(CC(C3)C1)C2)c1ccc(F)cc1,–,·,·
COc1cccc(CNC(=O)Cn2ncn3cccc3c2=O)c1OC,–,–,–
CCOC(=O)C1CCN(C(=O)Cc2ccc(C)cc2)CC1,–,?,–
COc1ccccc1N1CCN(Cc2ccc(-c3ccccc3[N+](=O)[O-])o2)CC1,–,?,25µM
COc1ccc(/C=N/NC(=O)CN(c2ccc(OC)cc2)S(=O)(=O)c2ccccc2)cc1,–,–,–
CCc1c(C)c(C#N)c2nc3ccccc3n2c1-n1nc(C)cc1C,–,?,–
Cc1ccc(C)c(S(=O)(=O)ON2C(=O)c3ccccc3C2=O)c1,–,50µM,0.89µM
CN(Cc1ccco1)C(=O)C1CCN(c2nnc(-n3cccc3)s2)CC1,–,?,–
C#CC(=O)CCC1CCCN1C(=O)OC(C)(C)C (configuration not stated),–,·,·
CC(C)CC(NC(=O)/C(=C/c1ccco1)NC(=O)c1ccc(Br)o1)C(=O)O (configuration not stated),–,–,44.7µM
COc1cc(/C=C2\C(=O)ON=C2c2ccccc2)cc(Br)c1O,–,–,1.6µM
O=C(COc1ccccc1Cl)Nc1cc(-c2ccccc2F)nn1-c1ccccc1,·,–,–
CSc1ncc(/C=C2/C(=O)NC(=O)N(C3CCCCC3)C2=O)cn1,–,–,5.01µM
SMILES,AmpC no deterg,AmpC detergent,Sm TGR block
COC(=O)Oc1ccc(/C=N/NC(=O)CSCc2ccc(Cl)cc2)cc1OC,–,–,–
CCOc1ccc(C(=O)N[C@H](C(=O)Nc2ccc(S(=O)(=O)Nc3nccs3)cc2)C(C)C)cc1,–,·,·
Cn1c2ccccc2c2cc(/C=N/NC(=O)c3cc(O)cc(O)c3)ccc21,16µM,–,–
CCc1nnc(NC(=O)CC(CN(C)S(=O)(=O)c2ccccc2)c2ccccc2)s1 (configuration not stated),40µM,?,–
COc1ccccc1NS(=O)(=O)c1ccc(C)c(C(=O)N2CCN(c3ccc(O)cc3)CC2)c1,–,·,·
CCc1ccc(C(=O)c2cn(CC(=O)Nc3cccc(OC)c3)c3cc4c(cc3c2=O)OCO4)cc1,·,–,–
COc1cc(Cl)c(C)cc1NC(=O)Cn1ncc2c1-c1cc(C)ccc1OC2,·,–,–

# Screens: PubChem, National Center for Advancing Translational Sciences (NCATS)
